Experimental findings from PubChem BioAssay AID1835 (Johns Hopkins Ion Channel Center, 2009) are described below.

The campaign covered roughly 2,400 compounds. About 750 (31%) were called active. This is one part of the list. Unmarked numbers belong to inactive results.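 How the source made its calls: active means median signal gain over dofetilide-blocked control wells reaching their mean plus 3 SD, so readout 1 at least 0; inactive means the rest.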

Voltage-gated inwardly rectifying potassium channel KCNH2 (Homo sapiens), sequence (Q12809 whole entry, looked up): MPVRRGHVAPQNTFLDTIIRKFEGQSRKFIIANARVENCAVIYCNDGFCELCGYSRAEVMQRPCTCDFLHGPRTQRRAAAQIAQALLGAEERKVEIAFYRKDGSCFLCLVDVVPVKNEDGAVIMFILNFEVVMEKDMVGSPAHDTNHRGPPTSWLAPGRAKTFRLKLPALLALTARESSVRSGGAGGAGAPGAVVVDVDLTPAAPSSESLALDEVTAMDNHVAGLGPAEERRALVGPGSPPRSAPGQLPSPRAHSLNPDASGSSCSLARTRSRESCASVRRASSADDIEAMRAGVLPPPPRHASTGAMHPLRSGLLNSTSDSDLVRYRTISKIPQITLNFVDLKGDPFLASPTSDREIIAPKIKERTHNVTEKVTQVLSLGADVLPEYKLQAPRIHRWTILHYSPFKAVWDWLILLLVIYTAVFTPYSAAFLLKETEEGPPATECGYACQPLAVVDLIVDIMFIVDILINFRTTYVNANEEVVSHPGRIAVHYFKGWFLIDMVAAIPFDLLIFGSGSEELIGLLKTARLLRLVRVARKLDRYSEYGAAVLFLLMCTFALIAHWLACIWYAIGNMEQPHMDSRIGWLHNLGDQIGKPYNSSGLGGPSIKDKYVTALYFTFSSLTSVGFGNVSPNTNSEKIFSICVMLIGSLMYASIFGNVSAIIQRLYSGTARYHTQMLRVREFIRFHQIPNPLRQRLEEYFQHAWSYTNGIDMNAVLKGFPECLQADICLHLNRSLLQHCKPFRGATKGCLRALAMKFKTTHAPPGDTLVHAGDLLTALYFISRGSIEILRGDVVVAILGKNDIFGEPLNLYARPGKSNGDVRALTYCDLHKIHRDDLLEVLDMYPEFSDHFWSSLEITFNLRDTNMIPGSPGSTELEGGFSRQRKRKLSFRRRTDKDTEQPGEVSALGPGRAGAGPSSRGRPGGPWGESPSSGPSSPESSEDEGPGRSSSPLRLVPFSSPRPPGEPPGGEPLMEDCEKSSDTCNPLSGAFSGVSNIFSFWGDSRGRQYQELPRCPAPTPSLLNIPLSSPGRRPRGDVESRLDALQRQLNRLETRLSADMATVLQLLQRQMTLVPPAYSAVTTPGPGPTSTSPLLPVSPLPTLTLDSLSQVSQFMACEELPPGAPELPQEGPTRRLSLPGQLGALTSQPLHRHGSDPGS

This test has as its target Voltage-gated inwardly rectifying potassium channel KCNH2 (Homo sapiens) (UniProt Q12809). Description: modulators restoring hERG flux under dofetilide – cell-based, thallium flux, duplicate retest, dofetilide IC70, confirmation (AID 1835). Particulars: hERG cell line, FluxOR thallium flux, dofetilide-blocked; at 10 µM; active compounds read high. For orientation: hERG is a cardiac potassium channel; its block is linked to QT prolongation.
In the case of `O=C(N/N=C/c1ccccn1)c1cc(-c2ccc(Br)cc2)nc2ccccc12`, the activity increase over dofetilide control, less the hit threshold is -46%. Under `C=CCN(CC=C)C(=S)NC(=O)c1ccc(OC)c(Br)c1` stands 48% (active).

On to `COc1ccc(N2CCN(C(=S)Nc3cccc(OC)c3)CC2)cc1`, for which the activity increase over dofetilide control, less the hit threshold is -11%.

Consider `Nc1nc(Br)c2c(F)cccc2c1-c1ccc(Cl)cc1`, for which the activity increase over dofetilide control, less the hit threshold was -6%.

In the case of `CCN1CCN(CC(=O)c2ccc(OC)cc2)CC1`, the activity increase over dofetilide control, less the hit threshold was -17%. Consider `COc1ccc(C(=O)CSc2nnc3ccc(-c4ccccn4)nn23)cc1`, for which the activity increase over dofetilide control, less the hit threshold is -11%. As for `Cn1c(=O)c2sccc2n(Cc2cccc(Br)c2)c1=O`, the activity increase over dofetilide control, less the hit threshold is -11%. Regarding `Cc1[nH]n2c(=O)cc(C(C)C)nc2c1-c1ccccc1`, the activity increase over dofetilide control, less the hit threshold is -6%.

With `CC(NC(=O)c1ccncc1)C(C)(C)C` (stereo not drawn), the activity increase over dofetilide control, less the hit threshold was -4%. In the case of `Cc1ccc(CNC(=O)CCc2ccc(S(=O)(=O)NCC(C)C)cc2)cc1` it was -8%; in that of `c1ccc2oc(-c3nn4c(Cn5cnc6ccccc65)nnc4s3)cc2c1`, -12%. In the case of `c1ccc(-c2ccnc3nc(N4CCN(c5ccccc5)CC4)nn23)cc1` it was -35%; in that of `CC(C)CC(=O)Nc1ccc2c3c(cccc13)CC2`, -3%; in that of `CCOC(=O)c1sc2nc(Cc3ccc(Cl)cc3)[nH]c(=S)c2c1C`, 52% (active). `Cc1ccc(-n2ncc3c2CCCC3NC(=O)c2csnn2)cc1C` (stereo not drawn): the activity increase over dofetilide control, less the hit threshold was 21% (active).

Take `Oc1ccc(Cl)cc1C1=NNC(c2cccs2)C1` (stereo not drawn): the activity increase over dofetilide control, less the hit threshold was 10% (active). As to `COCC1CCCN(C(=O)c2ccc3oc(C(C)C)nc3c2)C1` (stereo not drawn), the activity increase over dofetilide control, less the hit threshold was -12%. Under `CCCn1nnnc1NC(=O)c1cc(Cl)ccc1Cl` stands -8%; under `COc1cc(/C=C2/OC(=O)c3cc([N+](=O)[O-])ccc32)cc(OC)c1OC`, -10%. In the case of `COc1ccc(NC(=O)C(=O)NNC(=O)c2ccc(Cl)cc2Cl)cc1` it was 59% (active); in that of `CC12CN3CC(C)(CN(C1)C3c1ccc3c(c1)OCO3)C2=O` (stereo not drawn), -8%.

Turning to `COc1ccc(NC(=O)C(=O)NNC(=O)C(C)Oc2ccc(Cl)cc2Cl)cc1` (stereo not drawn), the activity increase over dofetilide control, less the hit threshold is 59% (active). `Cn1c(=O)c2sc3c(c2n(CC(=O)Nc2ccccc2)c1=O)COC(C)(C)C3`: the activity increase over dofetilide control, less the hit threshold is -12%. For `O=C(COC(=O)c1cnccn1)c1ccc(Cl)cc1`, the activity increase over dofetilide control, less the hit threshold was -9%. As to `CN(C)c1oc(-c2ccccc2[N+](=O)[O-])nc1C#N`, the activity increase over dofetilide control, less the hit threshold was -15%. For the compound `CCOC(=O)c1ccc(Oc2cc(C)nc(SC)n2)cc1`, the activity increase over dofetilide control, less the hit threshold is 10% (active). In the case of `O=[N+]([O-])c1ccc(S(=O)(=O)Nc2ccc(S(=O)(=O)N3CCCC3)cc2)cc1` it was -23%; in that of `C/C(=N\NC(=O)c1cc2ccccc2cc1O)c1ccc(C)o1`, 50% (active); in that of `Cc1ccc(C)c(N2CCN(S(=O)(=O)c3ccc(-c4ccc(=O)[nH]n4)o3)CC2)c1`, -11%. Under `C=CCn1c(SCC(=O)NCC2CCCO2)nnc1-c1ccccc1` (stereo not drawn) stands -1%; under `COc1ccc2nc(N3CCCCC3)c(/C=C3\SC(=S)NC3=O)cc2c1`, 3% (active).

On to `COc1ccc(CC(=O)Nc2ccccc2Oc2ccccc2)cc1`, for which the activity increase over dofetilide control, less the hit threshold is -13%. Under `COC(=O)c1ccc(CSc2ncnc3sc(C)c(C)c23)o1` stands 7% (active); under `O=C1CN(C(=O)COc2ccccc2F)c2ccccc2N1`, -17%; under `c1ccc2oc(-c3ccn[nH]3)cc2c1`, -10%. In the case of `CCOc1ccc2nc(/N=C/c3c(C)[nH]n(-c4ccc(C)cc4)c3=O)sc2c1` it was 38% (active); in that of `CCn1ncc(Cl)c1C(=O)NC(=S)Nc1ccccc1Br`, 46% (active). In the case of `COc1ccc(OC)c(NC(=O)C(=O)NNC(=O)C23CC4CC(CC(C4)C2)C3)c1`, the activity increase over dofetilide control, less the hit threshold is 83% (active).

Take `CSc1nc2c(c(=O)[nH]1)C(c1ccccc1Cl)CC(=O)N2` (stereo not drawn): the activity increase over dofetilide control, less the hit threshold is 17% (active). For `Cc1noc(C)c1-c1nnc(-c2ccc(C(F)(F)F)cc2)o1`, the activity increase over dofetilide control, less the hit threshold is -11%.

Regarding `COc1ccc(C)cc1-n1nnnc1SCc1nc2ccccc2c(=O)[nH]1`, the activity increase over dofetilide control, less the hit threshold is -16%. In the case of `COc1cc(OC)cc(-c2nc3ccccc3c(=O)n2OC(=O)c2ccc(Br)cc2)c1` it was -26%; in that of `COC(=O)C1CN(C(=O)COc2ccc(C)c(C)c2)c2ccccc2O1` (stereo not drawn), -11%; in that of `Cc1ccc(C(=O)NC(C)c2ccc(C)c(C)c2)s1` (stereo not drawn), -6%. Under `Cc1cc2nccc(-c3ccc(Cl)cc3Cl)n2n1` stands -3%; under `COC(=O)C1=C(C)N(CC2CCCO2)C(=O)/C1=C\c1ccc(O)cc1` (stereo not drawn), 8% (active). Under `CCOc1ccccc1CNC(=O)CNC(=O)c1cccs1` stands -24%; under `C/C(=N\NC(=O)c1ccoc1C)c1cccc2ccccc12`, -13%. As for `CSC(=S)N/N=C/c1ccc(Br)cc1`, the activity increase over dofetilide control, less the hit threshold was 46% (active). With `O=C(NC(=S)N1CCCCCC1)c1ccc(Cl)cc1Cl`, the activity increase over dofetilide control, less the hit threshold was 11% (active). Turning to `O=C(COc1ccccc1)Nc1ccc(F)cc1`, the activity increase over dofetilide control, less the hit threshold is -27%. Consider `c1ccc(-c2csc(Nc3ccc4c(c3)OCCO4)n2)cc1`, for which the activity increase over dofetilide control, less the hit threshold was -17%. Under `O=C(COc1ccc(Cl)cc1Cl)NC(=S)Nc1ccccc1C(=O)O` stands -6%; under `Cc1cc(C)nc(NS(=O)(=O)c2ccc(NC(=O)Cc3ccccc3)cc2)n1`, -5%.

On to `NC(=O)C1CCN(C(=O)CCC(=O)c2ccc(F)cc2)CC1`, for which the activity increase over dofetilide control, less the hit threshold is -4%. Consider `O=C1c2ccccc2C(=O)N1CCc1nc(-c2ccccn2)no1`, for which the activity increase over dofetilide control, less the hit threshold was -12%.

`COc1ccc(C(=O)O)cc1S(=O)(=O)Nc1cccc(C(F)(F)F)c1`: the activity increase over dofetilide control, less the hit threshold was -4%.

In the case of `COc1ccc(-c2csc(NC(=S)NC(=O)c3cccs3)n2)cc1Br`, the activity increase over dofetilide control, less the hit threshold is 6% (active). In the case of `COc1ccc(NC(=O)c2cc(S(=O)(=O)N3CCOCC3)ccc2N2CCOCC2)cc1`, the activity increase over dofetilide control, less the hit threshold is -16%. With `COCCCN1C(=O)C(=O)/C(=C(/O)c2ccc(S(=O)(=O)N3CCOCC3)cc2)C1c1ccc(F)cc1` (stereo not drawn), the activity increase over dofetilide control, less the hit threshold was -5%. For `C[n+]1ccccc1/C=C/c1c(F)cccc1F`, the activity increase over dofetilide control, less the hit threshold was -2%. For `Cn1c(CNC(=O)c2ccccc2F)nnc1SCc1nc2ccccc2c(=O)[nH]1`, the activity increase over dofetilide control, less the hit threshold was -9%. As for `Cc1ccc(-n2nc3ccc(N)cc3n2)c(C)c1`, the activity increase over dofetilide control, less the hit threshold is -28%. In the case of `O=c1c(C(c2ccc(O)cc2)c2c(O)nc3n(c2=O)CCS3)c(O)nc2n1CCS2` it was 3% (active); in that of `Nc1ncnc(Oc2cccc3cccnc23)c1[N+](=O)[O-]`, -12%; in that of `COC(=O)c1c(NC(=S)Nc2ccc(F)cc2[N+](=O)[O-])sc2c1CCCCC2`, 11% (active). In the case of `COc1ccc(-n2c(SCc3ccccn3)nc3c(c2=O)SCC3)cc1OC`, the activity increase over dofetilide control, less the hit threshold was 3% (active). In the case of `Cc1cc(OCc2ccc(C(=O)Nc3ccc(C(=O)O)cc3)o2)ccc1Cl` it was -22%.
